Source: PubChem BioAssay (NCATS)
Records with an inconclusive call do not appear. Values without a mark were called inactive. Calls of active or inactive are those of the source. Unless noted, calls follow the shape of the full dose curve. Residues, ends and D or L forms follow the SMILES beside them.

Target: Cytochrome P450 1A2 (Homo sapiens) (UniProt P05177)
Sequence (P05177 whole entry, looked up): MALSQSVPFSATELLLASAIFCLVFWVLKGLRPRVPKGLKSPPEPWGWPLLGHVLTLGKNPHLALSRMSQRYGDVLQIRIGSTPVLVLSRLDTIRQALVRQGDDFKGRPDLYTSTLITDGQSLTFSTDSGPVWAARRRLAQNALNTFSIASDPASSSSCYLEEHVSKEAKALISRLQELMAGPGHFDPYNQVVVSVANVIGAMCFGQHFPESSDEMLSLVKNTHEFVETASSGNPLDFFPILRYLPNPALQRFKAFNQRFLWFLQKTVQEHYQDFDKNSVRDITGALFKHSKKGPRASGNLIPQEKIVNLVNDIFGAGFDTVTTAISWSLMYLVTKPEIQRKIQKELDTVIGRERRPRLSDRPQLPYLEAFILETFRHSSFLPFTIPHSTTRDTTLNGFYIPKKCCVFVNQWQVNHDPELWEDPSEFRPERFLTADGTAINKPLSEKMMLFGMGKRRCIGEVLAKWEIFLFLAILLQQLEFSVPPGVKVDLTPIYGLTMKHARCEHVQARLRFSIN
Test: p450-cyp1a2 (AID 410); also: potency is read from the fitted curve at half-maximal effect;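 as to activity change, negative = inhibition: -100% = full effect of reference inhibitor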
Settings: recombinant CYP1A2, luciferin-ME demethylation, luminescence; series mostly up to 11.4 µM
Outline: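 Read-out is luminescence from luciferin produced by CYP1A2 demethylation of Luciferin-ME (100uM, at Km). Detection reagent stopped the 60 min NADPH-dependent reaction; signals were normalized to 57 uM furafylline.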
With `O=C(O)c1cc(-c2ccc3cc4c(cc3c2)OCO4)nc2ccccc12` the Potency was 3160 nM (active). For `c1cc(NNc2cccc(-c3nn[nH]n3)c2)cc(-c2nn[nH]n2)c1`, the activity change, negative = inhibition was -15.5% [at 2.29 µM]. For `O=C(O)c1ccc(OCc2ccccc2)c(Cl)c1`, the activity change, negative = inhibition was -3.2% [at 2.29 µM]. `Oc1ccc(Cl)cc1C=Nc1cnc2ccccc2c1` showed an activity change, negative = inhibition of -13.2% [at 2.29 µM]. In the case of `N[C@H]1[C@@H](C(=O)O)[C@H]2C=C[C@H]1C2`, the Potency is reported as “inactive”. With `Cc1ccc(S(=O)(=O)Oc2cc(N)c3c(n2)CCC3)cc1` the activity change, negative = inhibition was -19.4% [at 2.29 µM]. For `CN(C)CCCNc1ncnc2nc[nH]c12`, the Potency was “inactive”. In the case of `CCc1c(O)c2c(c(O)c1C(C)=O)C(=O)c1c(cc(O)c(C(=O)O)c1C(=O)O)C2=O`, the Potency is reported as “inactive”. Work on `CC1(C)[C@@H]2CC[C@]1(C)[C@@H](OC(=O)/C=C\c1ccccc1)C2` yielded an activity change, negative = inhibition of -3.4% [at 2.29 µM]. In the case of `CCCCN(c1ccccc1)c1ncnc2c1cnn2C`, the Potency is reported as 631 nM (active). With `C[C@H](Br)C(=O)c1ccc2cc(Br)c3ccccc3c2c1` the Potency was 158 nM (active). In the case of `NCC(=O)NC1(C(=O)O)CCCC1` (HELM PEPTIDE1{G.[O=C(O)C1(N[*:1])CCCC1]}$$$$V2.0), the Potency is reported as “inactive”. In the case of `COc1ccc([C@H](O)c2ccccn2)cc1`, the Potency is reported as “inactive”. Work on `Cn1c(=O)c2c(ncn2CN2CCN(Cn3cnc4c3c(=O)n(C)c(=O)n4C)CC2)n(C)c1=O` yielded an activity change, negative = inhibition of -18.2% [at 2.29 µM]. Work on `CSc1ncnc2c1ncn2[C@@H]1O[C@@H](CO)[C@H](O)O[C@@H]1O` yielded an activity change, negative = inhibition of -5.2% [at 2.29 µM]. For `CC(C)[C@@H](C)/C=C\[C@@H](C)[C@@H]1CC[C@H]2C3=CC=C4C[C@@H](O)CC[C@]4(C)[C@H]3CC[C@]21C`, the Potency was “inactive”. In the case of `Nc1nc(N)c2[nH]cnc2n1` (tested in a mixture with another compound), the activity change, negative = inhibition is reported as -5.5% [at 2.29 µM]. For `[O-][N+]1(CC[N+]2([O-])CCCCC2)CCCCC1`, the Potency was “inactive”. Work on `C[N+](C)(N)Cc1csc(-c2ccc(Cl)cc2)n1` yielded an activity change, negative = inhibition of -4.2% [at 2.29 µM]. In the case of `O=C(O)c1nn(-c2ccc(Cl)cc2)c2c1C(=O)c1ccccc1C2=O`, the Potency is reported as 251 nM (active). In the case of `O=C(O)[C@@H]1[C@@H](C(=O)Nc2ccccc2)[C@@H]2C=C[C@@H]1O2`, the activity change, negative = inhibition is reported as -18.1% [at 2.29 µM]. For `Nc1ccc(N=Nc2c(S(=O)(=O)O)cc3ccccc3c2S(=O)(=O)O)cc1`, the activity change, negative = inhibition was -20.9% [at 2.29 µM]. For `NC[C@H]1O[C@H](n2cnc3c(N)ncnc32)C[C@@H]1O`, the Potency was “inactive”. For `O=C(O)C(Cc1ccccc1-c1ccccc1)C(=O)O`, the Potency was “inactive”. In the case of `O=P(O)(O)O[C@@H]1O[C@H](CO)[C@@H](O)[C@H](O)[C@@H]1O`, the Potency is reported as “inactive”. With `O=C(O)[C@@H]1[C@@H](C(=O)NCc2cccnc2)[C@@H]2C=C[C@@H]1O2` the activity change, negative = inhibition was -0.4% [at 2.29 µM]. `N=C(N)SCc1cccc(-c2nc3ccccc3c(=O)o2)c1` gave an activity change, negative = inhibition of -10.3% [at 2.29 µM]. For `O=c1cc(CF)[nH]c(=S)[nH]1`, the Potency was “inactive”. With `Cc1cc2sc(C)[n+](CCCOS(=O)(=O)O)c2cc1C` the Potency was “inactive”. In the case of `C/C(=C\c1ccc(Cl)cc1)C(C)(C)C(=O)O`, the Potency is reported as “inactive”. For `Cc1cc(=O)oc2c(OS(C)(=O)=O)c(OS(C)(=O)=O)ccc12`, the Potency was 794 nM (active). In the case of `[O-][N+](CCO)(CCO)c1ncnc2nc[nH]c12`, the Potency is reported as “inactive”. `O=C(O)[C@@H]1Cc2c([nH]c3ccccc23)[C@@H](CCCCO)N1` showed an activity change, negative = inhibition of -9.6% [at 2.29 µM]. For `c1ccc(CCNc2ccccn2)nc1`, the Potency was 5010 nM (active). With `NC(N)=N/N=C\c1ccc(C2CCNCC2)cc1` the activity change, negative = inhibition was -12% [at 2.29 µM]. In the case of `Cc1ccc(S(=O)(=O)NC(=O)OC23COCN2COC3)cc1`, the Potency is reported as “inactive”. In the case of `N[C@@H](CSCc1ccccc1)C(=O)O`, the Potency is reported as “inactive”. In the case of `O=S(=O)(O)[C@@H](CO)c1ccccc1` (tested in a mixture with another compound), the activity change, negative = inhibition is reported as -1.9% [at 2.29 µM]. With `CCN(CC)C[C@@H](O)c1ccc2ccc3ccccc3c2c1` the Potency was 794 nM (active). With `COc1cc(N=C(N)N=C(N)N)c2ncccc2c1` the Potency was 398 nM (active).

Test system: not listed separately
Test: NFAT Signaling Pathway (AID 444; active = well fitted curve in either direction with a large enough effect, not every such curve was filed as active;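 also: carbachol stimulus at about its EC50 of 1 µM final; % is scaled to controls: 0 for no effect and ±100 for the full control effect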)
Settings: Jurkat NFAT-bla M1, carbachol, beta-lactamase ratio, 5 h; at 7.69 µM (top of the series) unless noted
Outline: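 Read-out: CCF4 FRET ratio (460 nm/530 nm) after 1 h RT dye loading, used for %activity and AC50 from titration series. Cells: Jurkat NFAT-β-lactamase/M1 line, treated with compound plus 1 uM carbachol for 5 h, 37 °C.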
`O=C(O)c1cc(-c2ccc3cc4c(cc3c2)OCO4)nc2ccccc12` gave an activity change, negative = inhibition of -22.2%. Work on `c1cc(NNc2cccc(-c3nn[nH]n3)c2)cc(-c2nn[nH]n2)c1` yielded an activity change, negative = inhibition of 2.46%. `O=C(O)c1ccc(OCc2ccccc2)c(Cl)c1` showed an activity change, negative = inhibition of 2.05%. Work on `Oc1ccc(Cl)cc1C=Nc1cnc2ccccc2c1` yielded an activity change, negative = inhibition of 10.1%. For `N[C@H]1[C@@H](C(=O)O)[C@H]2C=C[C@H]1C2`, the activity change, negative = inhibition was 24.6%. Compound `Cc1ccc(S(=O)(=O)Oc2cc(N)c3c(n2)CCC3)cc1` has an activity change, negative = inhibition of 9.71%. In the case of `CN(C)CCCNc1ncnc2nc[nH]c12`, the activity change, negative = inhibition is reported as -10.5%. With `CCc1c(O)c2c(c(O)c1C(C)=O)C(=O)c1c(cc(O)c(C(=O)O)c1C(=O)O)C2=O` the activity change, negative = inhibition was 15.1%. For `CC1(C)[C@@H]2CC[C@]1(C)[C@@H](OC(=O)/C=C\c1ccccc1)C2`, the activity change, negative = inhibition was -17.9%. With `CCCCN(c1ccccc1)c1ncnc2c1cnn2C` the activity change, negative = inhibition was 12.1%. With `C[C@H](Br)C(=O)c1ccc2cc(Br)c3ccccc3c2c1` the activity change, negative = inhibition was 26.1%. In the case of `NCC(=O)NC1(C(=O)O)CCCC1` (HELM PEPTIDE1{G.[O=C(O)C1(N[*:1])CCCC1]}$$$$V2.0), the activity change, negative = inhibition is reported as -2.62%. Work on `COc1ccc([C@H](O)c2ccccn2)cc1` yielded an activity change, negative = inhibition of 2.24%. With `Cn1c(=O)c2c(ncn2CN2CCN(Cn3cnc4c3c(=O)n(C)c(=O)n4C)CC2)n(C)c1=O` the activity change, negative = inhibition was 7.2%. Compound `CSc1ncnc2c1ncn2[C@@H]1O[C@@H](CO)[C@H](O)O[C@@H]1O` has an activity change, negative = inhibition of 22.2%. For `CC(C)[C@@H](C)/C=C\[C@@H](C)[C@@H]1CC[C@H]2C3=CC=C4C[C@@H](O)CC[C@]4(C)[C@H]3CC[C@]21C`, the activity change, negative = inhibition was 25.1%. In the case of `Nc1nc(N)c2[nH]cnc2n1` (tested in a mixture with another compound), the activity change, negative = inhibition is reported as 20.2%. For `[O-][N+]1(CC[N+]2([O-])CCCCC2)CCCCC1`, the activity change, negative = inhibition was 2.18%. Work on `C[N+](C)(N)Cc1csc(-c2ccc(Cl)cc2)n1` yielded an activity change, negative = inhibition of -11.8%. `O=C(O)c1nn(-c2ccc(Cl)cc2)c2c1C(=O)c1ccccc1C2=O` gave an activity change, negative = inhibition of -17.6%. Compound `O=C(O)[C@@H]1[C@@H](C(=O)Nc2ccccc2)[C@@H]2C=C[C@@H]1O2` has an activity change, negative = inhibition of 8.21%. `Nc1ccc(N=Nc2c(S(=O)(=O)O)cc3ccccc3c2S(=O)(=O)O)cc1` showed an activity change, negative = inhibition of 11.9%. With `NC[C@H]1O[C@H](n2cnc3c(N)ncnc32)C[C@@H]1O` the activity change, negative = inhibition was 7.55%. Work on `O=C(O)C(Cc1ccccc1-c1ccccc1)C(=O)O` yielded an activity change, negative = inhibition of 3.57%. Work on `O=P(O)(O)O[C@@H]1O[C@H](CO)[C@@H](O)[C@H](O)[C@@H]1O` yielded an activity change, negative = inhibition of 2.61%. `O=C(O)[C@@H]1[C@@H](C(=O)NCc2cccnc2)[C@@H]2C=C[C@@H]1O2` gave an activity change, negative = inhibition of 2.31%. Compound `N=C(N)SCc1cccc(-c2nc3ccccc3c(=O)o2)c1` has an activity change, negative = inhibition of 10.1%. Compound `O=c1cc(CF)[nH]c(=S)[nH]1` has an activity change, negative = inhibition of 5.97%. `Cc1cc2sc(C)[n+](CCCOS(=O)(=O)O)c2cc1C` gave an activity change, negative = inhibition of 7.47%. In the case of `C/C(=C\c1ccc(Cl)cc1)C(C)(C)C(=O)O`, the activity change, negative = inhibition is reported as -8.85%. With `Cc1cc(=O)oc2c(OS(C)(=O)=O)c(OS(C)(=O)=O)ccc12` the activity change, negative = inhibition was 5.12%. `[O-][N+](CCO)(CCO)c1ncnc2nc[nH]c12` gave an activity change, negative = inhibition of -3.2%. Work on `O=C(O)[C@@H]1Cc2c([nH]c3ccccc23)[C@@H](CCCCO)N1` yielded an activity change, negative = inhibition of 3.55%. `c1ccc(CCNc2ccccn2)nc1` showed an activity change, negative = inhibition of 2.35%. Work on `NC(N)=N/N=C\c1ccc(C2CCNCC2)cc1` yielded an activity change, negative = inhibition of -11.8%. Work on `Cc1ccc(S(=O)(=O)NC(=O)OC23COCN2COC3)cc1` yielded an activity change, negative = inhibition of 27.6%. `N[C@@H](CSCc1ccccc1)C(=O)O` gave an activity change, negative = inhibition of 3.49%. Compound `O=S(=O)(O)[C@@H](CO)c1ccccc1` (tested in a mixture with another compound) has an activity change, negative = inhibition of 3.56%. Work on `CCN(CC)C[C@@H](O)c1ccc2ccc3ccccc3c2c1` yielded an activity change, negative = inhibition of 16.1%. Work on `COc1cc(N=C(N)N=C(N)N)c2ncccc2c1` yielded an activity change, negative = inhibition of 3.48%.
